High-throughput results from PubChem.
Lassa entry inh – blocks Lassa virus binding to or entry into cells | Potency, µM (series often up to 37.9 µM), inactives show top-dose activity change, negative = inhibition, hits mostly inhibitors | Lassa virus pseudotype entry inhibition, cell reporter | actives 1.2% (n = 300,000) | AID 540256; calls by dose curve; tested in HEK293 cells; further: potency means the concentration at half of the fitted maximal effect; nearly all actives have a fitted effect of over 50% in size
Marburg entry inh – blocks Marburg virus binding to or entry into cells; Marburg virus pseudotyped entry inhibition, cell reporter; Potency, µM (series often up to 37.8 µM), without a hit: at the highest dose activity change, negative = inhibition, actives largely listed as inhibitors; actives 1.8% (n = 300,000); AID 540276; calls by dose curve; tested in HEK293 cells; further: potency means the concentration at half of the fitted maximal effect
HCMV antiviral – blocks human cytomegalovirus replication. activity change, negative = inhibition, % at 57.5 µM. actives 4.5% (n = 410,000). HFF cells, HCMV-luciferase reporter, 72 h; stronger effect = lower value; in the data active means activity change below about -60%; inconclusive means no clear call, values can overlap the other calls; inactive means above about -39%
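Human foreskin fibroblasts infected with luciferase-reporter HCMV at MOI 1 PFU/cell, compounds at two doses. Luciferase measured 72 h post infection; normalized to buffer-only basal and Salinomycin (10uM) controls.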
VACV Venus inh – inhibitors of vaccinia virus (Venus reporter); AID 720580; Potency, µM (doses to about 36.5 µM), for the others: top-dose activity change, negative = inhibition, actives largely listed as inhibitors; actives 0.46% (n = 330,000); Vaccinia virus Venus reporter expression, fluorescence; calls by dose curve; tested in A549 cells; further: potency means the concentration at half of the fitted maximal effect; nearly all actives have a fitted effect of over 30% in size
FMDV inh – foot and mouth disease virus antiviral activity | AID 1159524 | actives 1.2% (n = 410,000) | FMDV antiviral cell-based qHTS | Potency, µM (series often up to 57.9 µM), without a hit: top-dose activity change, negative = inhibition, hits mostly inhibitors; calls by dose curve; tested in HEK293T cells; further: read-out not given here; potency means the concentration at half of the fitted maximal effect; nearly all actives have a fitted effect of over 45% in size
Vaccinia mCherry – vaccinia inhibition (mCherry reporter); actives 0.63% (n = 310,000); Potency, µM (highest dose often 36.5 µM), without a hit: at the top dose activity change, negative = inhibition, hits mostly inhibitors; Vaccinia virus mCherry reporter infection, fluorescence; calls by dose curve; tested in A549 cells; further: potency means the concentration at half of the fitted maximal effect; nearly all actives have a fitted effect of over 35% in size
Starred values were filed as active, the others as inactive; [ ] = another dose, or the depositor's remark. The list is not random: actives were taken first. Their share in the collection is about 6.5%. On the % scale 0 is the no-effect control and ±100 the full control effect.

Results for CCc1cc(/C=C/c2ccnc3ccccc23)ccc1N(C)C ?
VACV Venus inh: 12%; Vaccinia mCherry: inconclusive

How did Cc1cc(C(=O)NCCC2=CCCCC2)c(C)o1 do in these assays?
Lassa entry inh: inconclusive; Marburg entry inh: 15µM*; HCMV antiviral: 107; FMDV inh: 1%

How did CC1=C/C(=N\N=C2\NC(=O)C(CC(=O)Nc3ccccc3F)S2)CC(C)(C)C1 (centres undefined) do in these assays?
Lassa entry inh: -26%; Marburg entry inh: 1%[46.1 µM]; HCMV antiviral: -65*; VACV Venus inh: -12%; FMDV inh: -17%; Vaccinia mCherry: -2%

Results for O=C(NCCCCc1ccccc1)c1nn(-c2ccccc2F)nc1CO ?
Lassa entry inh: -3%[46.1 µM]; Marburg entry inh: -2%[46.1 µM]; HCMV antiviral: -20; VACV Venus inh: -6%; FMDV inh: 0%; Vaccinia mCherry: -7%

How did Cc1ccc(-c2nnc(C3CCN(S(=O)(=O)c4ccc(C)c(C)c4)CC3)o2)cc1 do in these assays?
Lassa entry inh: 9%[46.1 µM]; Marburg entry inh: -1%[46.1 µM]; HCMV antiviral: inconclusive; VACV Venus inh: -7%[7.34 µM]; FMDV inh: -5%; Vaccinia mCherry: -6%[7.34 µM]

What do the screens show for `CC(C)=CCCC(C)=CCON=C1C[C@@H](O)[C@@H](O)[C@@H]2[C@H]3C(=O)N(C[C@@H]4CCCO4)C(=O)[C@@H]3CC[C@H]12`?
Marburg entry inh: 22%[14.2 µM]

How did CCc1nc2ccc(C(=O)NCCCN3CCN(c4ccccc4F)CC3)cc2nc1CC do in these assays?
Lassa entry inh: inconclusive; Marburg entry inh: 10µM*; HCMV antiviral: 23; VACV Venus inh: -20%; FMDV inh: 0%; Vaccinia mCherry: -3%

Results for Cc1cccc(NC(=S)N=Nc2c(O)n(CN3CCOCC3)c3ccccc23)c1C ?
Marburg entry inh: -1%; HCMV antiviral: -77*; FMDV inh: inconclusive

What do the screens show for `O=C(Cc1nc2ccccc2[nH]1)N1CCC(n2c(C3CCC3)nc3cccnc32)CC1`?
VACV Venus inh: 0%; FMDV inh: 32%; Vaccinia mCherry: inactive

Results for Cc1nc(-c2ccccn2)nc(N(C)c2ccccc2)c1Cl ?
HCMV antiviral: -61*; FMDV inh: -8%

What do the screens show for `CCc1c(C)c2ccccc2[nH]c1=O`?
VACV Venus inh: -17%; Vaccinia mCherry: -1%

Results for Cc1ccc(C2CC(=O)N(Cc3ccccc3)c3c2c(C)nn3-c2nc(C)cc(C)n2)cc1 (centres undefined) ?
Lassa entry inh: 1%[46.1 µM]; Marburg entry inh: -5%[46.1 µM]; HCMV antiviral: -36; VACV Venus inh: -12%; FMDV inh: 3%; Vaccinia mCherry: -3%

How did CCN(CC)c1cc2c(cc1F)c(=O)c(S(=O)(=O)c1cccc(C)c1)cn2C do in these assays?
Lassa entry inh: -2%[46.1 µM]; HCMV antiviral: -64*; VACV Venus inh: -14%; FMDV inh: 5%; Vaccinia mCherry: inactive

How did COc1cccc(NC(=O)Cn2c(=O)n(Cc3ccc(C(=O)NCc4ccc5c(c4)OCO5)cc3)c(=O)c3ccccc32)c1 do in these assays?
Lassa entry inh: -9%[46.1 µM]; Marburg entry inh: -18%[46.1 µM]; HCMV antiviral: -3; VACV Venus inh: -3%; FMDV inh: -17%; Vaccinia mCherry: 6%

How did Cc1ccc(C)c(C2NC(=O)c3ccccc3N2)c1 (centres undefined) do in these assays?
HCMV antiviral: -68*; VACV Venus inh: inconclusive; FMDV inh: 2%; Vaccinia mCherry: inconclusive

How did Clc1cccc(-c2nc3ccccn3c2Nc2ccc3c(c2)OCCO3)c1 do in these assays?
Lassa entry inh: 1%[46.1 µM]; Marburg entry inh: -25%[46.1 µM]; HCMV antiviral: -104*; VACV Venus inh: -8%; FMDV inh: -4%; Vaccinia mCherry: -8%

What do the screens show for `COc1ccc(-n2nnnc2SCC(=O)c2ccc(O)c(O)c2)cc1`?
Lassa entry inh: -12%; Marburg entry inh: -11%; HCMV antiviral: -24; FMDV inh: -10%

Results for COc1cc(NC(=O)c2ccco2)ccc1NC(=O)c1ccccc1Cl ?
Lassa entry inh: 13µM*; Marburg entry inh: inconclusive; HCMV antiviral: inconclusive; VACV Venus inh: -28%; FMDV inh: 12%

Results for OC1(CNCc2cn[nH]c2-c2cc3ccccc3o2)CCCCC1 ?
Lassa entry inh: -30%; Marburg entry inh: 7.9µM*; HCMV antiviral: 12; VACV Venus inh: -7%; FMDV inh: -25%; Vaccinia mCherry: -5%

What do the screens show for `O=C(Nc1cccn(Cc2c(Cl)cccc2Cl)c1=O)c1ccccc1Cl`?
Lassa entry inh: -6%; Marburg entry inh: inconclusive; HCMV antiviral: -31; FMDV inh: inconclusive

What do the screens show for `CC(NC(=O)/C(=C/c1ccc(OC(F)F)cc1)c1ccccc1)c1ccccc1` (centres undefined)?
Lassa entry inh: -23%; Marburg entry inh: inconclusive; HCMV antiviral: -79*; VACV Venus inh: inconclusive; FMDV inh: inconclusive; Vaccinia mCherry: inconclusive

How did CN(C)CC/C=C1\c2cc(F)ccc2CSc2ccccc21 do in these assays?
Lassa entry inh: 16µM*; Marburg entry inh: inconclusive; HCMV antiviral: 18; VACV Venus inh: inconclusive; FMDV inh: inconclusive; Vaccinia mCherry: -13%

What do the screens show for `O=CC(=O)c1ccc(Cl)cc1`?
VACV Venus inh: -8%; Vaccinia mCherry: -14%

What do the screens show for `CN=C(NC#N)Nc1ccc(C2=NNC(=O)C[C@@H]2C)cc1`?
Marburg entry inh: 23%

Results for Cc1ccc(C(=O)OCC(=O)Nc2nc(-c3ccccc3)cs2)cc1NC(=O)c1ccco1 ?
Lassa entry inh: inconclusive; Marburg entry inh: inconclusive; HCMV antiviral: -26; VACV Venus inh: inconclusive; FMDV inh: 25µM*; Vaccinia mCherry: inconclusive

What do the screens show for `COC1=C[C@H](C(=O)NCCOC(C)=O)[C@H](C)[C@@H](c2ccccc2)CC1=O`?
Marburg entry inh: -39%[14.2 µM]

Results for CC(=O)Nc1ccc(CNc2nc3cc(-c4ccsc4)sc3c(=O)n2C)cc1 ?
HCMV antiviral: -66*; VACV Venus inh: -17%; FMDV inh: 0%; Vaccinia mCherry: 6%

How did CSc1cccc(NC(C)C(=O)NCc2ccccc2)c1 (centres undefined) do in these assays?
Lassa entry inh: -5%; Marburg entry inh: -26%[46.1 µM]; HCMV antiviral: -65*; VACV Venus inh: -7%; FMDV inh: -3%; Vaccinia mCherry: -17%
